# In PubChem BioAssay (Tox21):
# Records with an inconclusive call do not appear. Where a call stands in place of a potency, no number is given. Active and inactive are the calls of the source. The call rests on the fitted dose curve.
# Biological target: Vitamin D3 receptor (Homo sapiens) (UniProt P11473)
# Assay: qHTS assay to identify small molecule agonists of the vitamin D receptor (VDR) signaling pathway (AID 743222)
# Details: HEK293T VDR-UAS-bla, beta-lactamase FRET ratio, 16 h; series mostly up to 63.5 µM
# From the text: National Center for Advancing Translational Sciences [NCATS]
# NIH Chemical Genomics Center [NCGC]
# U.S. Environmental Protection Agency [EPA]
# National Institutes of Environmental Health Sciences [NIEHS]
# National Toxicology Program [NTP]
# U.S. Food and Drug Administration [FDA]
# The vitamin D receptor (VDR), a member of nuclear hormone receptor superfamily, plays a critical role in calcium homeostasis and bone metabolism. It is also involved in cell differentiation and growth, and thrombogenicity.
# Tox21 Assay Protocol Summary:
# VDR-bla cells were dispensed at 2,000 cells/6 uL/well into black wall/clear-bottom 1536-well plates using a Multidrop Combi (Thermo Fisher Scientific, Waltham, MA) dispenser. After the assay plates were incubated at a 37C and 5% CO2 for 4 h, 23 nL of compounds dissolved in DMSO, positive controls or DMSO only was transferred to the assay plate by a Pintool station (Kalypsys, San Diego, CA). The plates were incubated at 37C and 5% CO2 for 16 h. After 1 uL of LiveBLAzerTM B/G FRET substrate was added using a Bioraptr Flying Reagent Dispenser (FRD) workstation (Beckman Coulter, Indianapolis, IN, USA), the plates were incubated at room temperature for 2 h, and fluorescence intensity was measured by an Envision plate reader (PerkinElmer, Shelton, CT).
# Vitamin D3 receptor (Homo sapiens), sequence (P11473 whole entry, looked up): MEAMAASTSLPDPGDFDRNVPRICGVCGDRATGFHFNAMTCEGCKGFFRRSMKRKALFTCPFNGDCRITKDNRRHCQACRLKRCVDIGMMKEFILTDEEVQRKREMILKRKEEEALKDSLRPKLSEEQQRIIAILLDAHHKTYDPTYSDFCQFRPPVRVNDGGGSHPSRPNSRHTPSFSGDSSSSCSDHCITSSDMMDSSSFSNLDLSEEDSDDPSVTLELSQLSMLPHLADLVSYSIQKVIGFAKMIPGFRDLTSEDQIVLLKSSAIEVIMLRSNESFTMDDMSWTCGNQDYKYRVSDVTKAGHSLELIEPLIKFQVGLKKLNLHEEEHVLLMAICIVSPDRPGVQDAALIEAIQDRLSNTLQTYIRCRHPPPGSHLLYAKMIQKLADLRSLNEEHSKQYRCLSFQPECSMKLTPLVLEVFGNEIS
row,Compound,Potency
1,N=c1ccn2c(n1)O[C@H]1[C@H](O)[C@@H](CO)O[C@H]12,inactive
2,CC(C)Nc1ccc(NC(C)C)c2c1C(=O)c1ccccc1C2=O,inactive
3,CC(=O)OC[C@H]1O[C@@H](n2ncc(=O)[nH]c2=O)[C@H](OC(C)=O)[C@@H]1OC(C)=O,inactive
4,Cc1cc(C(=O)O)ccc1[N+](=O)[O-],inactive
5,CNCCCCOc1ccccc1Cc1ccccc1,inactive
6,CC1CCC(=O)C1=O (stereo not given),inactive
7,CCCCC1=NC2(CCCC2)C(=O)N1Cc1ccc(-c2ccccc2-c2nn[nH]n2)cc1,inactive
8,CCCCCCCCCCCc1ccccc1,inactive
9,CN(C)CCCN1c2ccccc2Sc2ccccc21,inactive
10,CCC(C)O (stereo not given),inactive
11,C[N+]1(C)CCC(OC(=O)C(O)(c2ccccc2)C2CCCC2)C1 (stereo not given),inactive
12,C/C=C(/C(=C/C)c1ccc(OC(C)=O)cc1)c1ccc(OC(C)=O)cc1,inactive
13,CCCCCCCCCCCCCCCCCCOS(=O)(=O)O,inactive
14,Nc1ccccc1S(=O)(=O)c1ccccc1,inactive
15,CCCCCCCCCc1ccc(OCCOCCO)cc1,inactive
16,O=C1OC(=O)C2C3C=CC(C3)C12 (stereo not given),inactive
17,CC1(c2ccccc2)OC(C(=O)O)=CC1=O (stereo not given),inactive
18,C=C(C)C(=O)OCC,inactive
19,NCc1ccccc1Sc1ccccc1CO,inactive
20,C1CCCNCCC1,inactive

row,Compound,Potency
1,CN1CCC(=C2c3ccccc3Sc3ccccc32)CC1,inactive
2,CO[C@@H]1[C@H](OC(=O)/C=C/C=C/C=C/C=C/C(=O)O)CC[C@]2(CO2)[C@H]1[C@@]1(C)O[C@@H]1CC=C(C)C,inactive
3,CN(C)c1ccc(CCO)cc1,inactive
4,CCCCCCCC/C=C\CCCCCCCC(=O)OCC,inactive
5,OC(C#CCN1CCCC1)(c1ccccc1)c1ccccc1,inactive
6,CC(=O)c1cccc([N+](=O)[O-])c1,inactive
7,CNC(=O)CN(CCN(CCN(CC(=O)[O-])CC(=O)NC)CC(=O)[O-])CC(=O)[O-].O.[Gd+3],inactive
8,CC(CC=O)c1ccccc1 (stereo not given),inactive
9,COC(C)OC,inactive
10,CC(=O)NO,inactive
11,CC(C)(C)OCC1CO1 (stereo not given),inactive
12,O=C1OC(CN2CCOCC2)CN1/N=C/c1ccc([N+](=O)[O-])o1 (stereo not given),inactive
13,O=C(NCCO[N+](=O)[O-])c1cccnc1,inactive
14,COc1ccc(C(=O)N2CCN(CC(=O)N3CCOCC3)CC2)cc1,inactive
15,COc1ccc2cccc(CCNC(C)=O)c2c1,inactive
16,Cc1[nH]c(C)c(Cl)c(=O)c1Cl,inactive
17,CN(C)CCN(Cc1ccc(Cl)cc1)c1ccccn1,inactive
18,NS(=O)(=O)c1ccc(N2CCCCS2(=O)=O)cc1,inactive
19,CC(C)(CO)[N+](=O)[O-],inactive
20,OC[C@H]1O[C@@H](OCCc2ccc(O)cc2)[C@H](O)[C@@H](O)[C@@H]1O,inactive
